From PubChem BioAssay (EPA / NIEHS)
Several values for one entry are separate records, joined by “and”; a condition that tells them apart may be missing. Equal values may be shown once. Inconclusive results are not listed. Some compounds were tested as several samples or in several runs, with calls that do not always agree. Activity calls are given as the source filed them. The calls were made as follows, unless noted: active = hit-call score of the fitted dose curve at least 0.9, where 1 is the maximum; inconclusive = response in the unintended direction; inactive = score below 0.9.

What was measured:
[1] = molecular target: Peroxisome proliferator-activated receptor gamma (Homo sapiens) (UniProt P37231); test: ATG_hPPARg_XSP2: Attagene TRANS-FACTORIAL Multi-Species (XSP2) HepG2 Assay for human Peroxisome Proliferator-activated Receptor gamma (PPARg) (AID 2283829);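 also: actives raise reporter mRNA above DMSO so AC50 reflects PPARg activation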
Chain of Peroxisome proliferator-activated receptor gamma (Homo sapiens) (P37231 whole entry, looked up, the tested form may be a part): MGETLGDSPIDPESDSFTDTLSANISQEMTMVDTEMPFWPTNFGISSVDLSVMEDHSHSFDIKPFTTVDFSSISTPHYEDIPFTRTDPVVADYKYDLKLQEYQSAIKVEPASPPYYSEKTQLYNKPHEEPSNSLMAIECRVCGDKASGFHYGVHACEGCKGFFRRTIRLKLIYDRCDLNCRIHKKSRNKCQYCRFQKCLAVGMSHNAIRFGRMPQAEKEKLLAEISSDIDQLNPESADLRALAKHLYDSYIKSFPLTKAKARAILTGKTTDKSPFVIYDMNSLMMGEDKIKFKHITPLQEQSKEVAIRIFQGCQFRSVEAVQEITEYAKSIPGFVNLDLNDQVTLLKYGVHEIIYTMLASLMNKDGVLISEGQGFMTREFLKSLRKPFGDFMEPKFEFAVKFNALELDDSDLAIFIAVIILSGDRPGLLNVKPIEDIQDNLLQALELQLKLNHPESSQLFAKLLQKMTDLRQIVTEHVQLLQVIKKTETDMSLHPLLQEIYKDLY
Procedure, shortened: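 Human HepG2 cells carried transiently transfected Gal4 reporter units and were treated with chemical for 24 h alongside androgen-receptor stimulants (3 nM 6-alpha-fluorotestosterone, 1.5 nM norgestrel). Reporter transcripts were detected by RT-PCR with capillary electrophoresis, analysed in the positive direction against DMSO.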

[2] = molecular target: mouse Peroxisome Proliferator-activated Receptor gamma (PPARg), Pparg (gene 19016) (UniProt P37238); test: ATG_mPPARg_XSP2: Attagene TRANS-FACTORIAL Multi-Species (XSP2) HepG2 Assay for mouse Peroxisome Proliferator-activated Receptor gamma (PPARg) (AID 2283830);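 also: hits are gains in reporter mRNA above DMSO so AC50 marks activation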
Chain of mouse Peroxisome Proliferator-activated Receptor gamma (PPARg), Pparg (gene 19016) (P37238 whole entry, looked up, the tested form may be a part): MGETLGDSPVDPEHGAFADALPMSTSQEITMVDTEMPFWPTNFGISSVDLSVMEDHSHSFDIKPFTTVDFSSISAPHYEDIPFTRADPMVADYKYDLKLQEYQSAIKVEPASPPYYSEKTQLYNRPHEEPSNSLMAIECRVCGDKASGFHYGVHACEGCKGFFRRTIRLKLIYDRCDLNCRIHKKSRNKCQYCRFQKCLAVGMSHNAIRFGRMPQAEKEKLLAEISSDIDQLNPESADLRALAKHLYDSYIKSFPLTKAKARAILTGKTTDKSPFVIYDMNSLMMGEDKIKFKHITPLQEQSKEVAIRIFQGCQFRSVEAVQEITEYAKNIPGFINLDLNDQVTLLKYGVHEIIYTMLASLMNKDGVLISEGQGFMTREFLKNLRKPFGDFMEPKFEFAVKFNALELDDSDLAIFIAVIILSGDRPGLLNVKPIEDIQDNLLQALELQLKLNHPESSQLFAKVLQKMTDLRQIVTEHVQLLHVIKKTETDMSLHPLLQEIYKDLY
Procedure, shortened: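 Multiplexed TRANS reporter readout: after 24 h chemical exposure of transfected HepG2 cells (with 3 nM 6-alpha-fluorotestosterone, 1.5 nM norgestrel present), RNA reverse-transcribed, amplified, 6-FAM-labelled and resolved by capillary electrophoresis; mouse PPARg-Gal4 induction scored against DMSO.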

[3] = molecular target: Nuclear receptor subfamily 1 group I member 2 (Mus musculus) (UniProt O54915); test: ATG_mPXR_XSP2: Attagene TRANS-FACTORIAL Multi-Species (XSP1) HepG2 Assay for mouse Pregnane X Receptor (PXR) (AID 2283831)
Chain of Nuclear receptor subfamily 1 group I member 2 (Mus musculus) (O54915 whole entry, looked up): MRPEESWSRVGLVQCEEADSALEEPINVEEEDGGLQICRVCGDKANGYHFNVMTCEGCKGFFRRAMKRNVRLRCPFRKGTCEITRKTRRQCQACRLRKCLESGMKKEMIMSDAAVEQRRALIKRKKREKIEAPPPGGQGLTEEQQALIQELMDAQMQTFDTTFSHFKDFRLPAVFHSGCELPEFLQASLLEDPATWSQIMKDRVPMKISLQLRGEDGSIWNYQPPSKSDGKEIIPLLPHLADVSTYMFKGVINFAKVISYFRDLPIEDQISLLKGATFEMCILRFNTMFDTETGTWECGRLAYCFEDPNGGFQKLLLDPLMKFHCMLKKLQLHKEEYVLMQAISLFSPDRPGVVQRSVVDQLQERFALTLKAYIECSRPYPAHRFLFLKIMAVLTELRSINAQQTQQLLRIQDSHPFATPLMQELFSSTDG
Procedure, shortened: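 Fluorescence signals from capillary electrophoresis of RT-PCR-amplified reporter mRNA give the readout, gain-of-signal versus DMSO. Transfected HepG2 cells, 24 h dosing, medium contained 3 nM 6-alpha-fluorotestosterone and 1.5 nM norgestrel.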

[4] = test system: zebrafish Peroxisome Proliferator-activated Receptor gamma (PPARg), gene 557037; test: ATG_zfPPARg_XSP2: Attagene TRANS-FACTORIAL Multi-Species (XSP2) HepG2 Assay for zebrafish Peroxisome Proliferator-activated Receptor gamma (PPARg) (AID 2283833);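 also: actives increase reporter signal over DMSO so AC50 reflects activation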
Procedure, shortened: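 HepG2, transient MRTU transfection, 24 h compound; zfPPARg-GAL4 reporter mRNA by RT-PCR + capillary electrophoresis; gain-of-signal vs DMSO.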

[5] = test system: turtle Thyroid Hormone Receptor, alpha (TRa), gene 101949057; test: ATG_trTRa_XSP2: Attagene TRANS-FACTORIAL Multi-Species (XSP1) HepG2 Assay for turtle Thyroid Hormone Receptor, alpha (TRa) (AID 2283834);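 also: hits raise reporter mRNA over the DMSO baseline so AC50 marks activators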
Procedure, shortened: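 Multiplexed TRANS reporter assay; HepG2 carrying NR-Gal4 constructs treated 24 h. mRNA of the GAL4-UAS reporter quantified via labelled RT-PCR fragments on a genetic analyzer, vs DMSO negative control.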

[6] = ATG_M_61_XSP2: Attagene TRANS-FACTORIAL Multi-Species (XSP2) HepG2 Assay for M61 Transcription Factor (Internal Marker) (AID 2283835; active = hit-call score of the fitted dose curve at least 0.9, where 1 is the maximum; inactive = score below 0.9;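 also: reporter mRNA of an internal background marker read by RT-PCR and capillary electrophoresis; active means a rise in signal above the DMSO baseline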)
Procedure, shortened: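 Transient MRTU transfection of human HepG2; 24 h chemical dosing with 3 nM 6-alpha-fluorotestosterone + 1.5 nM norgestrel added for AR stimulation. RNA isolated, RT, PCR, FAM-labelled, HpaI cut, CE read. Positive direction vs DMSO.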

[7] = molecular target: zebrafish Thyroid Hormone Receptor beta (TRb), thrb (gene 30607) (UniProt Q9PVE4); test: ATG_zfTRb_XSP2: Attagene TRANS-FACTORIAL Multi-Species (XSP1) HepG2 Assay for zebrafish Thyroid Hormone Receptor beta (TRb) (AID 2283836);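 as to AC50: potency for induction of reporter signal above DMSO so agonist direction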
Chain of zebrafish Thyroid Hormone Receptor beta (TRb), thrb (gene 30607) (Q9PVE4 whole entry, looked up, the tested form may be a part): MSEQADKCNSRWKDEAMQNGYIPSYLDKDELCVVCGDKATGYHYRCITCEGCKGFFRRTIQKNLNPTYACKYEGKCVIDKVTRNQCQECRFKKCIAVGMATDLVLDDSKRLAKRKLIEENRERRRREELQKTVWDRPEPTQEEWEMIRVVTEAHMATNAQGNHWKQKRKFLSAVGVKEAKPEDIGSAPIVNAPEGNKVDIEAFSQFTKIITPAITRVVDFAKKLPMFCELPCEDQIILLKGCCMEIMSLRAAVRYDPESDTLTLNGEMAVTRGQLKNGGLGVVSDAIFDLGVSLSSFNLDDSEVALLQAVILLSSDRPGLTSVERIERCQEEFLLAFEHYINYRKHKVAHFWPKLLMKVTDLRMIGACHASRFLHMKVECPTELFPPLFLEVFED
Procedure, shortened: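 Reporter transcripts measured by RT-PCR, 6-FAM labelling, HpaI digestion and capillary electrophoresis after 24 h chemical exposure. Human HepG2 cells carry an exogenous zebrafish TRb-GAL4 chimera; medium included 3 nM 6-alpha-fluorotestosterone plus 1.5 nM norgestrel.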

[8] = molecular target: human Thyroid hormone Receptor alpha (TRa), THRA (gene 7067) (UniProt P10827); test: ATG_hTRa_XSP2: Attagene TRANS-FACTORIAL Multi-Species (XSP2) HepG2 Assay for human Thyroid hormone Receptor alpha (TRa) (AID 2283838)
Chain of human Thyroid hormone Receptor alpha (TRa), THRA (gene 7067) (P10827 whole entry, looked up, the tested form may be a part): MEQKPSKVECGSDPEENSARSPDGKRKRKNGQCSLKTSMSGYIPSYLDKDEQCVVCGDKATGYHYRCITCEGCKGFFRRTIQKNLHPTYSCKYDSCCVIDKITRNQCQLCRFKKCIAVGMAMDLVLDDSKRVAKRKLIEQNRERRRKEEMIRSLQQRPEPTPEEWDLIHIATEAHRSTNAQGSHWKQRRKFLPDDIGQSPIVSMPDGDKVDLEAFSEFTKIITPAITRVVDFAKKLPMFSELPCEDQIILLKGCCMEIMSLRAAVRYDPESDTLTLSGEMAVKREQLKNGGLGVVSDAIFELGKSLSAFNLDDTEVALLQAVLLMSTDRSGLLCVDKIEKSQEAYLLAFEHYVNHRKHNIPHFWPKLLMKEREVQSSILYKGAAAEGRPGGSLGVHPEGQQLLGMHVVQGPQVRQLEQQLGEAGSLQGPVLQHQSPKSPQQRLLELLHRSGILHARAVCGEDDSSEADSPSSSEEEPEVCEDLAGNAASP
Procedure, shortened: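 Reporter transcripts were read by RT-PCR with fluorescent primer extension, HpaI digestion and capillary electrophoresis. These came from HepG2 cells carrying multiplexed TRa-Gal4 TRANS constructs, harvested 24 hours after dosing. The medium also held 6-alpha-fluorotestosterone (3 nM) and norgestrel (1.5 nM), and increases were fitted against DMSO.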

[9] = molecular target: frog Thyroid hormone Receptor alpha (TRa), thra-a (gene 397942) (UniProt P15204); test: ATG_frTRa_XSP2: Attagene TRANS-FACTORIAL Multi-Species (XSP2) HepG2 Assay for frog Thyroid hormone Receptor alpha (TRa) (AID 2283839);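 as to AC50: AC50 reflects induction of frog TRa-driven reporter mRNA above DMSO baseline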
Chain of frog Thyroid hormone Receptor alpha (TRa), thra-a (gene 397942) (P15204 whole entry, looked up, the tested form may be a part): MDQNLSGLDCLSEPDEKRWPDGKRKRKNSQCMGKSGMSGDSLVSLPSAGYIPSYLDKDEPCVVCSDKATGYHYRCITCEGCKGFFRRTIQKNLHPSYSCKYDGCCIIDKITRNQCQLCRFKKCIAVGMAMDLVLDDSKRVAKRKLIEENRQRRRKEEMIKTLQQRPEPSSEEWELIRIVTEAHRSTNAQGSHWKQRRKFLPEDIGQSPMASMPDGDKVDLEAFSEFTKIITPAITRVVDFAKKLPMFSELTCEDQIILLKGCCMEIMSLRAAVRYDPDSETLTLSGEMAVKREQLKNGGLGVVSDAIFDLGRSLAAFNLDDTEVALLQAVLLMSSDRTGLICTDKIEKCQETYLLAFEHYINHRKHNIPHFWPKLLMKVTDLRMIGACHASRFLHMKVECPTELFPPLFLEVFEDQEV
Procedure, shortened: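 Chimeric frog TRα-GAL4 activity in human liver cells measures reporter transcript induction 24 h post-dose. Detection uses RT-PCR, HpaI-digested labelled products and fluorescence capillary electrophoresis; DMSO serves as negative control.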

[10] = test system: Sodium/Iodide Symporter (NIS), SLC5A5 (gene 6528); test: CPHEA_Stoker_NIS_Inhibition_RAIU: CPHEA's Radioactive Iodide Uptake (RAIU) Assay for Sodium/Iodide Symporter (NIS) Inhibition, Stoker and Laws Labs (AID 2283841)
Procedure, shortened: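 HEK293T cells stably expressing human NIS (hNIS-HEK293T-EPA) were exposed to test chemicals at 0.001–100uM (0.5% final DMSO) with 125I at a final 329pM in HBSS/10mM HEPES pH 7.4. After 2 hours at room temperature and ice-cold washes, intracellular 125I was counted as CPM and normalized to DMSO wells.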

[11] = CPHEA_Stoker_NIS_Cytotoxicity: Cytotoxicity Assessment for CPHEA's Radioactive Iodide Uptake (RAIU) Assay for Sodium/Iodide Symporter (NIS) Inhibition, Stoker and Laws Labs (AID 2283897);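 as to AC50: active means loss of ATP signal versus DMSO meaning cytotoxicity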
Procedure, shortened: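 hNIS-HEK293T-EPA human kidney cells were exposed for 2 hours at room temperature to test chemicals (0.001–100uM, 0.5% final DMSO) in HEPES-buffered HBSS, pH 7.4. Viability was read as ATP content by luciferase bioluminescence, loss of signal versus DMSO.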

[12] = molecular target: zebrafish Thyroid Hormone Receptor alpha (TRa), thraa (gene 30670) (UniProt Q98867); test: ATG_zfTRa_XSP2: Attagene TRANS-FACTORIAL Multi-Species (XSP1) HepG2 Assay for zebrafish Thyroid Hormone Receptor alpha (TRa) (AID 2283832);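 also: actives raise zebrafish TRa-Gal4 reporter transcript above DMSO baseline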
Chain of zebrafish Thyroid Hormone Receptor alpha (TRa), thraa (gene 30670) (Q98867 whole entry, looked up, the tested form may be a part): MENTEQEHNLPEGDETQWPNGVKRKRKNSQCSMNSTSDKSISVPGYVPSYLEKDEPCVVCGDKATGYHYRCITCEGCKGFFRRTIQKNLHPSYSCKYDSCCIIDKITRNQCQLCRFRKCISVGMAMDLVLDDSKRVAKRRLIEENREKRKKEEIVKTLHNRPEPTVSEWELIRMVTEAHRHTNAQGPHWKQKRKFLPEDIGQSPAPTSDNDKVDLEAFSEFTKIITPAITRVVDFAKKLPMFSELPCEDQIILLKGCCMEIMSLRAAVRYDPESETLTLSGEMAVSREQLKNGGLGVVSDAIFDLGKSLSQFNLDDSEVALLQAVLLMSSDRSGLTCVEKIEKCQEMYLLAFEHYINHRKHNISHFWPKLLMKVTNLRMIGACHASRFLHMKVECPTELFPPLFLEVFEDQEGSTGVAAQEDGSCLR
Procedure, shortened: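 Chimeric zebrafish TRa-Gal4 activity read in transfected human HepG2 as GAL4-UAS reporter transcripts, 24 h post-dose, via RT-PCR with labeled primer extension and capillary electrophoresis. Medium also carries 3 nM 6-alpha-fluorotestosterone and 1.5 nM norgestrel; DMSO baseline.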

[13] = ATG_XTT_Cytotoxicity_XSP2: Cytotoxicity Assessment in the Attagene TRANS-FACTORIAL Multi-Species (XSP2) HepG2 Assay (AID 2283837)
Procedure, shortened: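 XTT-based cell number read-out in human HepG2 liver cells carrying transfected reporter units, measured 24 h after chemical dosing. Activity is signal loss versus DMSO baseline.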

[14] = CEETOX_H295R_11DCORT_noMTC: CeeTox H295R High-throughput Steroidogenesis Assay for 11-Deoxycortisol (11DCORT), maximum tolerated concentration (MTC) filtered results only (AID 2283911; active = hit-call score of the fitted dose curve at least 0.9, where 1 is the maximum; inactive = score below 0.9); conditions: actives raise or lower the signal
Procedure, shortened: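 Forskolin-primed (10 uM, 48 h) H295R adrenal cells are dosed for 48 h at 0.1% DMSO; medium 11-deoxycortisol is quantified by LC-MS/MS against a 7-point standard curve, with activity fitted in both directions versus DMSO.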

[15] = CEETOX_H295R_OHPREG_noMTC: CeeTox H295R High-throughput Steroidogenesis Assay for OH-Pregnenolone (OHPREG), maximum tolerated concentration (MTC) filtered results only (AID 2283912; active = hit-call score of the fitted dose curve at least 0.9, where 1 is the maximum; inactive = score below 0.9); conditions: actives raise or lower the signal
Procedure, shortened: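 H295R; 10 uM forskolin 48 h pre-stim; test cpd in DMSO (0.1% final) 48 h; media MTBE-extracted, HPLC-MS/MS for OH-pregnenolone; bidirectional fit vs DMSO; no MTC (MTT) filtering.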

[16] = CEETOX_H295R_OHPROG_noMTC: CeeTox H295R High-throughput Steroidogenesis Assay for OH-Progesterone (OHPROG), maximum tolerated concentration (MTC) filtered results only (AID 2283914; active = hit-call score of the fitted dose curve at least 0.9, where 1 is the maximum; inactive = score below 0.9); conditions: actives raise or lower the signal
Procedure, shortened: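 Medium hormone measured by reverse-phase C18 HPLC with positive electrospray MS/MS after MTBE liquid-liquid extraction. Cells had 48 h forskolin (10 uM) prestimulation, then 48 h chemical dosing. Gain or loss of signal fitted relative to DMSO baseline.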

[17] = CEETOX_H295R_CORTISOL_noMTC: CeeTox H295R High-throughput Steroidogenesis Assay for Cortisol, maximum tolerated concentration (MTC) filtered results only (AID 2283916; active = hit-call score of the fitted dose curve at least 0.9, where 1 is the maximum; inactive = score below 0.9); conditions: actives raise or lower the signal
Procedure, shortened: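 H295R human adrenal cells prestimulated 48 h with 10 uM forskolin, then exposed 48 h to chemical in 0.1% DMSO; cortisol in medium quantified by HPLC-MS/MS; bidirectional fit vs DMSO baseline, concentrations not MTT-filtered for MTC.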

[18] = CEETOX_H295R_CORTIC_noMTC: CeeTox H295R High-throughput Steroidogenesis Assay for Corticosterone (CORTIC), maximum tolerated concentration (MTC) filtered results only (AID 2283917; active = hit-call score of the fitted dose curve at least 0.9, where 1 is the maximum; inactive = score below 0.9); conditions: actives raise or lower the signal
Procedure, shortened: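 Corticosterone secreted into the medium was measured by reverse-phase C18 HPLC with tandem MS after MTBE extraction. Cells (H295R) had 48 h forskolin (10 uM) stimulation before 48 h chemical exposure; gain or loss of signal was fitted relative to DMSO.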

[19] = CEETOX_H295R_DOC_noMTC: CeeTox H295R High-throughput Steroidogenesis Assay for DOC, maximum tolerated concentration (MTC) filtered results only (AID 2283918; active = hit-call score of the fitted dose curve at least 0.9, where 1 is the maximum; inactive = score below 0.9); conditions: actives raise or lower the signal
Procedure, shortened: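 H295R cells prestimulated 48 h with 10 uM forskolin, then exposed 48 h to chemical in 0.1% DMSO. 11-Deoxycorticosterone in medium measured by MTBE extraction and HPLC-MS/MS; bidirectional fit vs DMSO, no MTC filter.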

Oc1ccc(Cl)cc1Cc1ccccc1
AC50 [1]: 10 µM (active) | outcome [2]: inactive | outcome [3]: inactive | outcome [4]: inactive | outcome [5]: inactive | outcome [6]: inactive | AC50 [7]: 10 µM (active) | outcome [8]: inactive | AC50 [9]: 10 µM (active) | AC50 [10]: 50 µM (active) and 11.2 µM (active) and 21.7 µM (active) | AC50 [11]: 24.9 µM (active) and 50 µM (active)

COP(=S)(OC)Oc1ccc([N+](=O)[O-])cc1
AC50 [1]: 27.7 µM (active) | outcome [1]: inactive | AC50 [2]: 27 µM (active) | outcome [2]: inactive | AC50 [3]: 41.4 µM (active) | outcome [3]: inactive | outcome [12]: inactive | outcome [4]: inactive | outcome [5]: inactive | outcome [7]: inactive | outcome [13]: inactive | outcome [8]: inactive | outcome [9]: inactive

C#CCN1C(=O)COc2cc(F)c(N3C(=O)C4=C(CCCC4)C3=O)cc21
AC50 [10]: 50 µM (active) | AC50 [11]: 50 µM (active)

CC1(C)C(C=C(Cl)Cl)C1C(=O)OC(C#N)c1ccc(F)c(Oc2ccccc2)c1 (stereo not drawn)
AC50 [1]: 20.5 µM (active) | AC50 [2]: 10.9 µM (active) | AC50 [3]: 1.97 µM (active) | outcome [12]: inactive | AC50 [4]: 19.8 µM (active) | outcome [5]: inactive | outcome [7]: inactive | AC50 [9]: 37.1 µM (active) | outcome [11]: inactive

O=S1OCC2C(CO1)C1(Cl)C(Cl)=C(Cl)C2(Cl)C1(Cl)Cl (stereo not drawn)
outcome [1]: inactive | outcome [3]: inactive | outcome [12]: inactive | outcome [6]: inactive | outcome [7]: inactive | outcome [9]: inactive | AC50 [10]: 50 µM (active) | outcome [11]: inactive

N#Cc1c(Cl)c(Cl)c(Cl)c(C#N)c1Cl
outcome [10]: inactive | outcome [11]: inactive

CC1(c2ccc(Oc3ccccc3)cc2)OC(=O)N(Nc2ccccc2)C1=O (stereo not drawn)
outcome [10]: inactive | AC50 [11]: 5.4 µM (active)

CCC(C)(NC(=O)c1cc(Cl)c(C)c(Cl)c1)C(=O)CCl (stereo not drawn)
AC50 [10]: 31.4 µM (active) | outcome [11]: inactive

Oc1cc(Cl)ccc1Oc1ccc(Cl)cc1Cl
AC50 [1]: 11.1 µM (active) | AC50 [2]: 15 µM (active) | AC50 [3]: 11.1 µM (active) | outcome [12]: inactive | outcome [4]: inactive | AC50 [5]: 4.84 µM (active) | outcome [6]: inactive | outcome [7]: inactive | outcome [8]: inactive | AC50 [9]: 2.46 µM (active)

CCc1ccc(C(=O)NN(C(=O)c2cc(C)cc(C)c2)C(C)(C)C)cc1
outcome [10]: inactive | outcome [11]: inactive

CCCN(CCC)c1c([N+](=O)[O-])cc(C(F)(F)F)cc1[N+](=O)[O-]
outcome [1]: inactive | outcome [2]: inactive | AC50 [3]: 1.88 µM (active) | outcome [12]: inactive | outcome [6]: inactive | outcome [7]: inactive | outcome [9]: inactive | outcome [10]: inactive | outcome [11]: inactive

CCS(=O)(=O)c1cccnc1S(=O)(=O)NC(=O)Nc1nc(OC)cc(OC)n1
outcome [14]: inactive | outcome [15]: inactive | outcome [16]: inactive | outcome [17]: inactive | outcome [18]: inactive | AC50 [19]: 7.07 µM (active)

CCOC1Oc2ccc(OS(C)(=O)=O)cc2C1(C)C (stereo not drawn)
outcome [10]: inactive | outcome [11]: inactive
